# Most compounds without a hit are left out; they make up all but 0.82% or so of the library.
# PrPC surface inh = cell surface PrPC inhibition, primary TR-FRET screen. 0.43% of 370,000 active. inhibition, % at 13.8 µM. P04156. TR-FRET read-out; in the data active = inhibition above about 24%; note: 0% = median of the test wells and 100% = reference compound wells
# TcdB GH inh = inhibitors of Clostridioides difficile toxin B glycohydrolase | 0.24% of 350,000 active | inhibition, % at 9.99 µM | TcdB glycohydrolase enzymatic assay, plate reader; in the data active = inhibition above about 10%
# Target sequence (P18177 whole entry, looked up): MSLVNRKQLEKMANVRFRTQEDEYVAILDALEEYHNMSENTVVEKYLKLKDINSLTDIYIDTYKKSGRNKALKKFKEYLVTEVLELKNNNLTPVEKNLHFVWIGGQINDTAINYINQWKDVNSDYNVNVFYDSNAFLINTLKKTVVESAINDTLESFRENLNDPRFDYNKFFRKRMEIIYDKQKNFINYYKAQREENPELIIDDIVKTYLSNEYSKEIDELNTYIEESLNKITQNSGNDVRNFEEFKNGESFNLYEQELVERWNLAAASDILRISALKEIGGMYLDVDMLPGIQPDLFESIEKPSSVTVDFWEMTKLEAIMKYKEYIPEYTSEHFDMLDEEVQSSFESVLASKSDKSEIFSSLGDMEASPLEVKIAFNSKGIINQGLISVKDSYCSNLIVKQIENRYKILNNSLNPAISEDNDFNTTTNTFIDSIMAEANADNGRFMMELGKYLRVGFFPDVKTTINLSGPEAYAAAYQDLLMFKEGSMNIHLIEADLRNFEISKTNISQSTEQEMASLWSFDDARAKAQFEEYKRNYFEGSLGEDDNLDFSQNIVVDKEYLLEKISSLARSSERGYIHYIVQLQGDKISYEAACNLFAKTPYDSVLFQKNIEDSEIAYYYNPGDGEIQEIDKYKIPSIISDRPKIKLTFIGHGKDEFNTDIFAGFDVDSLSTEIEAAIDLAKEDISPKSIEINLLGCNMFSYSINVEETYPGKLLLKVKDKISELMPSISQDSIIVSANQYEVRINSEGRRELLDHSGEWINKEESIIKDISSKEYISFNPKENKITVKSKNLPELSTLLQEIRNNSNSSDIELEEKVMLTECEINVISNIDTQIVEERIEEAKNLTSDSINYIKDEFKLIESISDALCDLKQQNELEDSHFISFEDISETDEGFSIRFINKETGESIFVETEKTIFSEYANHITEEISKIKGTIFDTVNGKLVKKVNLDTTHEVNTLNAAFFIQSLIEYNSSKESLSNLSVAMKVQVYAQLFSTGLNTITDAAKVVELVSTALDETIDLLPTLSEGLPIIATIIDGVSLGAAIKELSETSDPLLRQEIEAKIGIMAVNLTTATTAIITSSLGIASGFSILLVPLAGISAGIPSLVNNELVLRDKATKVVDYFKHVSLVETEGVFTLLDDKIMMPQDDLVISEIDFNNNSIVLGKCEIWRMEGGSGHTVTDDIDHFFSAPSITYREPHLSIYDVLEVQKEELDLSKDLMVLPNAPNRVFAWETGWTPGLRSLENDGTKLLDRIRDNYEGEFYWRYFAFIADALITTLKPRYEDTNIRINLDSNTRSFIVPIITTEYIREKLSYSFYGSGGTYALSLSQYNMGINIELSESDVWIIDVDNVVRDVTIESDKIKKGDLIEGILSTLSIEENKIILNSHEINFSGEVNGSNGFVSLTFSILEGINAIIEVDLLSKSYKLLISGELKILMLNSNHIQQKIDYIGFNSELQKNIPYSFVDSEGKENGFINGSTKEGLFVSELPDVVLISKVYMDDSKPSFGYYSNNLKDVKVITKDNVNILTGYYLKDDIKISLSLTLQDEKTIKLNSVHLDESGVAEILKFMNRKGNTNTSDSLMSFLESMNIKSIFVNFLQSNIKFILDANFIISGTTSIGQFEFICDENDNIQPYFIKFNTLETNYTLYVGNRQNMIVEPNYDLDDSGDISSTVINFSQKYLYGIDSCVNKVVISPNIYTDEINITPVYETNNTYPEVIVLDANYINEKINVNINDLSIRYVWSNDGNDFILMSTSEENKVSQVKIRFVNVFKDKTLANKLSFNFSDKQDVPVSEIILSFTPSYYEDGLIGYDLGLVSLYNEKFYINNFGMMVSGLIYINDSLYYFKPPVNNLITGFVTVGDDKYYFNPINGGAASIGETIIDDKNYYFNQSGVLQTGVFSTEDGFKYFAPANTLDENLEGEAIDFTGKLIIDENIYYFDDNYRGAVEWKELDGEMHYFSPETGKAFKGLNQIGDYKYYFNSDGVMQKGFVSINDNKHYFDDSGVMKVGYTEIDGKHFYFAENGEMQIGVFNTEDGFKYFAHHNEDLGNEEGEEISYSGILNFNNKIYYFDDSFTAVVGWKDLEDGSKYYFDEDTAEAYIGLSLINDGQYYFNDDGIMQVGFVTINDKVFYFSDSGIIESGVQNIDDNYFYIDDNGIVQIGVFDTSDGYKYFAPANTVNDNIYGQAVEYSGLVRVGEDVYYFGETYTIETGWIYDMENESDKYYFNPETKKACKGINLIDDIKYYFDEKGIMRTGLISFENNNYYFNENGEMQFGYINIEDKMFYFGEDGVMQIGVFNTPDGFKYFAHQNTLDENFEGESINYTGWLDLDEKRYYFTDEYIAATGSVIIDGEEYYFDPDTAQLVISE
# DUSP3 inh = blocks human VHR1 dual specificity phosphatase | recombinant VHR phosphatase, pNPP absorbance | inhibition, % at 13.3 µM | 0.52% of 290,000 active; in the data active = inhibition above about 50%
# Numbers without * were called inactive; . = not tested or not shown.
SMILES,PrPC surface inh,TcdB GH inh,DUSP3 inh
Cc1nc(C)c(C(=O)N(c2ccccc2F)C(C(=O)NCC2CCCO2)c2ccccc2)s1 (configuration not stated),7.3,1.9,54.4*
CCOC(=O)CSC1=C(C#N)C(c2ccc(Cl)cc2)CC(=O)N1 (configuration not stated),8.2,0.5,8.2
O=c1[nH]c2ccccc2n1C1=CCNCC1,9.4,0.1,52.0*
Cn1c(Cc2cccs2)nnc1SCc1nc2ccccc2[nH]1,-1.6,.,53.4*
CCCN1C[C@@H](C)[C@@H](OC)CN(C)C(=O)c2ccc(NS(=O)(=O)c3cn(C)cn3)cc2OC[C@H]1C,.,-0.9,.
CCC(CNc1cc(OC)cc2cccnc12)NC1CCCCC1 (configuration not stated),-12.2,-1.0,54.1*
CC1CCCN(C(=S)Nc2ccc(F)cc2)C1 (configuration not stated),4.1,12.1*,-12.3
CCCC#Cc1cnc2c(c1)C(=O)N([C@@H](C)CO)C[C@@H](C)[C@H](CN(C)C(=O)Nc1ccccc1OC)O2,.,-0.1,.
CC(C)CCOc1ccc(/C=C2\CCn3c2nc2cc(C(=O)O)ccc2c3=O)cc1,-5.9,1.4,56.3*
CCCOC(=O)CSC1=C(C#N)C(c2ccccc2Cl)CC(=O)N1 (configuration not stated),12.4,0.3,50.3*
CCCCC(=O)NC(=S)Nc1cc([N+](=O)[O-])ccc1OC,-6.8,2.3,25.7
O=C(NNC(=O)C1CC(=O)N(Cc2ccccc2)C1)c1ccc(Br)cc1 (configuration not stated),2.1,1.2,57.1*
COc1ccc(Cn2c(C)nc3c(c2=O)c2nc4ccccc4nc2n3Cc2ccco2)cc1,6.2,2.9,.
O=[N+]([O-])c1cnccc1-n1nnc2ccccc21,-14.8,0.6,.
CC(=O)N1CC[C@@H]2[C@@H](CO)N(C)c3ccc(-c4ccccc4)cc3[C@@H]21,.,17.4*,.
COc1ccc2c3c([nH]c2c1)[C@H](CO)N(CC1CC1)CC31CN(C(=O)C2CCOCC2)C1,.,-0.6,.
CCn1cc(CNC(=O)CSc2nc(-c3ccc(OC)c(OC)c3)cc(C(F)(F)F)n2)c(C)n1,5.7,0.9,51.3*
C[C@H]1CN([C@@H](C)CO)C(=O)c2ccccc2-c2ccccc2CO[C@H]1CN(C)Cc1ccc(C(=O)O)cc1,.,-0.9,.
Cc1ccc(-c2nnc(OCCN3CCOCC3)c3ccccc23)cc1,-2.0,.,21.4
Cc1ccc2c(c1)CC1(CN2C)C(=O)NC(=O)N(c2ccc(C)c(C)c2)C1=O (configuration not stated),-0.2,.,50.5*
O=C(Nc1ccc2c(c1)[C@H]1C[C@@H](CC(=O)N3CCOCC3)O[C@@H](CO)[C@H]1O2)NC1CCCC1,.,2.2,.
CN1CCN(C(=O)C[C@H]2CC[C@H](NS(=O)(=O)c3cccc(F)c3)[C@H](CO)O2)CC1,.,0.2,.
Cc1ccc(C)c(SCC(=O)Nc2cccc(S(=O)(=O)NC3=NCCCCC3)c2)c1,2.3,.,-0.9
COc1ccc(S(=O)(=O)Nc2ccc3c(c2)C(=O)N([C@H](C)CO)C[C@@H](C)[C@H](CN(C)C(=O)Nc2ccc(F)cc2)OCCCC[C@@H](C)O3)cc1,.,-0.4,.
COc1cc2[nH]c(=S)n(Cc3cccs3)c(=O)c2cc1OC,-6.2,25.0*,14.9
SMILES,PrPC surface inh,TcdB GH inh,DUSP3 inh
O=C(Nc1ccc(Cl)cc1)Nc1ccc(Cl)c(Cl)c1,7.5,-1.4,.
CCCCCCn1c(=O)n2n(c1=O)C[C@]1(OC(=O)NCc3ccccc3)CN(S(=O)(=O)c3ccc(C)cc3)C[C@]1(O)C2,-1.2,0.7,.
O=C(O)C[C@@H]1CC[C@H]2[C@@H](COC[C@H](O)CN2S(=O)(=O)c2ccc(F)cc2)O1,.,-0.3,.
NC(=O)c1nn(-c2ccccc2)c(=O)cc1O,-0.6,.,30.5
CN1c2ccc(-c3ccccc3)cc2[C@@H]2[C@@H](CCN2C(=O)NC2CCCCC2)[C@H]1CO,.,-0.5,.
C/C=C/c1ccc2c(c1)O[C@H](CN(C)Cc1cncnc1)[C@H](C)CN([C@@H](C)CO)S2(=O)=O,.,-2.0,.
CN(C)C(=O)[C@H]1[C@H](CO)[C@H]2Cn3c(ccc(C4=CCCC4)c3=O)[C@@H]1N2CC1CC1,.,0.8,.
CCOc1cc(/C=N/NC(=O)CN2CCCCC2)ccc1OCc1ccccc1,-6.5,.,21.4
C[C@@H]1CCCCO[C@@H](CN(C)S(=O)(=O)c2ccccc2)[C@@H](C)CN([C@H](C)CO)C(=O)c2cc(NC(=O)c3ccncc3)ccc2O1,.,2.0,.
O=c1ccc2ccc(O)cc2o1,-2.1,-0.5,.
CN1C(=O)c2cc(NC(=O)Nc3ccccc3Cl)ccc2OC[C@H]2O[C@@H](CC(=O)NCCCN3CCOCC3)CC[C@H]21,.,10.5*,.
COc1ccccc1OCCCCN1CCCCC1,-1.8,0.0,51.3*
CC(=O)N1CCN(c2ccc(S(C)(=O)=O)cc2[N+](=O)[O-])CC1,-18.6,10.9*,-8.9
CC1CCCCC1NC1=NCCS1 (configuration not stated),-1.2,.,15.8
COc1ccc(CCNC(=O)CCC(=O)Nc2ccc3nc(N4CCN(C)CC4)cc(C)c3c2)cc1OC,8.6,1.0,17.7
COc1cc(/C=C/c2sc3ccccc3[n+]2CCCS(=O)(=O)[O-])ccc1O,-31.2,10.4*,38.0
CC(=O)N(C)C[C@@H]1Oc2cc(/C=C/c3ccccc3)ccc2S(=O)(=O)N([C@H](C)CO)C[C@@H]1C,.,12.6*,.
O=C(Nc1cc(S(=O)(=O)N2CCOCC2)ccc1N1CCOCC1)c1ccccc1Cl,-2.6,14.3*,.
COCC(=O)N1CC2(C1)CN(Cc1cc(F)ccc1F)[C@@H](CO)c1c2c2ccc(OC)cc2n1C,.,-0.3,.
O=C(Cc1ccncc1)NCC[C@H]1CC[C@H](NC(=O)C2CC2)[C@@H](CO)O1,.,-8.4,.
C[C@@H]1CN([C@@H](C)CO)C(=O)Cc2cc(NC(=O)C3CCCCC3)ccc2O[C@@H]1CN(C)C,.,-9.9,.
CCC1CCCCN1CCCNC(=O)C1CCCN(S(=O)(=O)N2CC(C)CC(C)C2)C1 (configuration not stated),2.2,2.7,54.2*
C[C@@H]1CCCCO[C@H](CN(C)C(=O)Nc2ccccc2)[C@@H](C)CN([C@@H](C)CO)C(=O)c2cc(NC(=O)CCCN(C)C)ccc2O1,.,0.5,.
CC(=O)N(C)C[C@H]1Oc2cc(C#Cc3cccnc3)ccc2S(=O)(=O)N([C@@H](C)CO)C[C@@H]1C,.,3.4,.
CO[C@@H]1CN(C)C(=O)c2ccc(NC(=O)C3CCCCC3)cc2OC[C@@H](C)NC[C@@H]1C,.,1.0,.
SMILES,PrPC surface inh,TcdB GH inh,DUSP3 inh
Cc1noc(C)c1NC(=O)N(C)C[C@H]1Oc2ccc(NC(=O)CCN3CCOCC3)cc2CC(=O)N([C@H](C)CO)C[C@@H]1C,.,-4.7,.
C[C@@H]1CN([C@H](C)CO)C(=O)c2cccc(NC(=O)CCCCCC(=O)Nc3ccccc3N)c2O[C@H]1CN(C)C(=O)Nc1ccc2c(c1)OCO2,.,0.2,.
COc1ccc(-n2nc(C(=O)NCC(=O)N3CCC4(CC3)OCCO4)c3ccccc3c2=O)c(OC)c1,-7.6,0.2,56.2*
C[C@H]1CN([C@@H](C)CO)C(=O)c2cc(NC(=O)Nc3ccccc3)ccc2O[C@@H]1CN(C)S(C)(=O)=O,.,-0.4,.
C[C@H](CO)N1C[C@H](C)[C@@H](CN(C)Cc2ccc(-c3ccccc3)cc2)Oc2ncc(C#CCN(C)C)cc2C1=O,.,0.8,.
CSc1ccccc1NC(=O)C1=CC(c2ccc(C)cc2)=NS(=O)(=O)N1C,-16.1,29.1*,9.4
Cc1ccccc1S(=O)(=O)NCC[C@H]1CC[C@H](NC(=O)C2CCC2)[C@H](CO)O1,.,1.1,.
CC(C)NC(=O)N[C@H]1CC[C@@H](CCn2cc(-c3ccc(F)cc3)nn2)O[C@@H]1CO,.,0.2,.
CC(C)CNC(=O)C(=O)NCC1CCCN1S(=O)(=O)c1cccs1 (configuration not stated),-2.0,13.1*,.
CC(C)NC(=O)N1CC[C@@H]2[C@H]1c1cc(-c3ccc(F)cc3)ccc1N(C)[C@H]2CO,.,11.8*,.
COC(=O)C[C@H]1CC[C@@H]2[C@@H](COc3ccc(NC(=O)c4cccc(OC)c4)cc3C(=O)N2C)O1,.,10.8*,.
